Bioassay records deposited in PubChem by several laboratories.
ssDAF-12 act: activates DAF-12 receptor from parasite S. stercoralis | activation, % at 6.8 µM | HEK293 ssDAF-12/GRIP1 lit1-tk-luc reporter, luminescence; % of 3 µM dafachronic acid response | 1% of 370,000 active;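 active = activation above the mean over all tested compounds plus 3 SD, cut at about 0.9% in these data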;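 note: 0% = DMSO-only wells and 100% = 3 µM delta7-dafachronic acid wells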
DAX1 inh-1: inhibitors of human orphan nuclear receptor DAX1 (NR0B1); HEK293 Gal4-DAX1 luciferase reporter, luminescence; inhibition, % at 6.75 µM; P51843; 0.99% of 340,000 active;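 active = inhibition above the mean over all tested compounds plus 3 SD, cut at about 4.2% in these data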;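 note: 0% = DAX1-transfected cells with DMSO and 100% = empty-vector control cells with DMSO; inhibition shows as a rise in luminescence from relieved DAX1 repression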
Target sequence (P51843 207-470 limits assumed): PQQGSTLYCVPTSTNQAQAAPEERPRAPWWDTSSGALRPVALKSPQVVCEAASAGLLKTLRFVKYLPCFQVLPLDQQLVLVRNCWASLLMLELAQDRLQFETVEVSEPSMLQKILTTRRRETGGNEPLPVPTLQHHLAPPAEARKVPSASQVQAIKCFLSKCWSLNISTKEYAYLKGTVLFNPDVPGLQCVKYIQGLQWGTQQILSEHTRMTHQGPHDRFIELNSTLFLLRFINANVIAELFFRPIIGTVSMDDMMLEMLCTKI
PolyA inh: inhibitors of polyadenylation in S. cerevisiae | activity score, % at 12 µM | 0.02% of 300,000 active | S. cerevisiae SKY197-pL101 polyadenylation reporter, beta-gal luminescence; efflux-impaired pdr1/pdr3 knockout yeast; score 100 = 6 SD above DMSO;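 active = lowest replicate activity score at least 50, where 100 means six control SD above control mean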;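 note: yeast exposed to compound for 9 h at 30 °C; higher score means more reporter readthrough which indicates perturbed polyadenylation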
hgDAF-12 ag: hgDAF-12 agonism, primary luciferase screen | 1.8% of 370,000 active | HEK293 GAL4-hgDAF12 UAS-luciferase reporter, agonist luminescence; normalized to butyrate control | activation, % at 6.8 µM;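 active = activation above a cutoff set at the mean of all screened compounds plus 3 SD, cut at about 10% in these data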;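 note: 0% = DMSO wells and 100% = sodium butyrate wells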
DAX1 inh-2: DAX1 (NR0B1) inhibition, primary screen | 1.1% of 370,000 active | inhibition, % at 6.8 µM | HEK293T StAR-luciferase reporter, SF-1/DAX-1 repression relief;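 active = inhibition above the mean over all tested compounds plus 3 SD, cut at about 3.6% in these data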;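 note: 0% = DAX-1 cells with DMSO and 100% = cells lacking DAX-1 with DMSO; higher inhibition means more luminescence from relief of DAX-1 repression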
hcDAF12 agonist: activators of H. contortus DAF-12 nuclear receptor. HEK293 hcDAF-12 lit1-tk-luc reporter, luminescence; 0% DMSO, 100% Δ7-dafachronic acid. 1.4% of 370,000 active. activation, % at 6.8 µM. AID 652067;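 active = activation above the mean of all tested compounds plus 3 SD, cut at about 5.5% in these data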;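 note: 100% = response to 3 µM Δ7-dafachronic acid high control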
LXR ag: LXR-beta agonism as hcDAF-12 counter-screen | shares compounds with hcDAF12 agonist | HEK293 Gal4-LXR tk-luc reporter, luminescence, 24 h; normalized: DMSO 0%, positive control 100% | activation, % at 6.8 µM | 3,400 tested, under 10 active;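 active = mean percent activation of the reporter above a cutoff set as the average over tested compounds plus their standard deviation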
Target sequence (P55055 whole entry, looked up, the tested form may be a part): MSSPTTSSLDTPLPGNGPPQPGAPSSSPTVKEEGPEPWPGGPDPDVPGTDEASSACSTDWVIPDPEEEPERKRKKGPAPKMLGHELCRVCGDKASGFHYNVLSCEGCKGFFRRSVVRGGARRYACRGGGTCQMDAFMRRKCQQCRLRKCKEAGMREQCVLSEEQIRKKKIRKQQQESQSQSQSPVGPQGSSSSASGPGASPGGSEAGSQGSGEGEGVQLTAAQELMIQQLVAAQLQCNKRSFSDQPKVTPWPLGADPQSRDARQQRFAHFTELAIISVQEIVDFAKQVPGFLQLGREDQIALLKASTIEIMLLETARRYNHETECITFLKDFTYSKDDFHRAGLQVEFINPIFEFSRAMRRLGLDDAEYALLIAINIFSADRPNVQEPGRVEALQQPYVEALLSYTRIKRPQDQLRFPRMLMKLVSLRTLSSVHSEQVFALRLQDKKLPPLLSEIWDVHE
hcDAF12 ag: hcDAF-12 agonism, confirmation assay. shares compounds with hcDAF12 agonist. HEK293 hcDAF-12 lit1-tk-luc reporter, luminescence; % of Δ7-dafachronic acid response. activation, % at 6.8 µM. AID 743032. 61% of 3,400 active;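 active = mean activation across triplicate tests above the threshold derived from the earlier primary screen, cut at about 5.5% in these data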;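 note: 0% = DMSO only wells and 100% = 3 µM Δ7-dafachronic acid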
* = called active by the depositor; . = not tested or not shown. Only some compounds are listed: those with a hit (about 4.1% of all), similar ones and a draw of the others.

SMILES	ssDAF-12 act	DAX1 inh-1	PolyA inh	hgDAF-12 ag	DAX1 inh-2	hcDAF12 agonist	LXR ag	hcDAF12 ag
O=C(OC12CCCN(C1)/C(=C/c1cccc(Cl)c1)C2)C1CCCC1 (centres undefined)	-0.8	.	.	1.6	1.2	-1.5	.	.
CCCN1CCN(C(=S)Nc2ccc([N+](=O)[O-])cc2)CC1	0.3	-0.8	-5.0	2.7	0.7	9.1*	-0.2	3.3
Cc1ccc(NC(=O)C2COc3ccccc3O2)nc1 (centres undefined)	0.9	1.8	-6.2	12.3*	2.7	9.5*	1.0	9.4*
c1ccc(-n2nnc3c(N4CCOCC4)ncnc32)cc1	0.1	-2.3	-10.6	7.0	2.1	7.2*	1.3	6.3*
CCOC(=O)[C@@]12CCCC=C1N(CCc1ccc(Cl)cc1)C(=O)[C@H]2CC(=O)NCc1cccs1	-1.2	.	.	-2.9	-1.3	-2.1	.	.
CC(C)CSc1nnc2c3ccccc3n(C)c2n1	1.6*	10.1*	-2.8	9.5	1.5	13.9*	1.0	11.4*
O=C(NCc1ccccc1)[C@@H]1CCCN1C(=O)[C@H]1CCCN1C(=O)c1ccc(F)c(C(F)(F)F)c1	-0.9	.	.	-1.0	-0.5	-1.5	.	.
Cc1ccc(-c2cc(C#N)c3n(c2=O)CCC3)cc1	-1.2	.	.	-1.1	-0.4	-1.0	.	.
Nc1cc(N)nc(SCC(=O)NC(=O)NC2CCCC2)n1	-0.5	0.9	.	-0.2	0.7	-1.1	.	.
Cn1c(SCc2nc3ccccc3s2)nnc1-c1cccs1	1.5*	1.2	16.9	6.5	0.5	7.1*	0.1	4.2
OCCCNc1c2ccccc2nc2ccccc12	2.3*	0.2	-26.2	7.0	-0.3	19.9*	1.9	28.5*
CC1CCCCN1CCCNC(=O)c1ccc(N2CCCC2=O)cc1 (centres undefined)	-1.3	1.0	-16.7	2.1	1.0	8.6*	-0.3	0.1
COc1cccc(/C=N/NC(=O)c2ccoc2C)c1	0.2	2.9	6.4	11.2*	2.0	7.2*	0.7	5.0
O=C(Nc1cccc([N+](=O)[O-])c1)c1cnccn1	-1.1	-0.8	3.8	-2.4	0.2	-1.9	.	.
C/C(=N\NS(=O)(=O)c1ccc([N+](=O)[O-])cc1)c1c[nH]c2ccccc12	-0.3	0.6	6.8	1.4	-0.7	10.6*	-0.2	1.6
CSc1nc(=S)n(Cc2ccccc2)c(C)c1C(C)=O	-1.2	0.5	-5.6	0.3	0.7	9.1*	-0.1	1.2
Cc1cc(C(=O)CSc2nc(N)cc(N)n2)c(C)n1C1CC1	-0.7	0.6	-13.4	2.6	-0.7	1.4	.	.
Cc1ccc(S(=O)(=O)N2CCCCC2)cc1NC(=O)c1ccc2ccccc2n1	-0.9	0.1	-19.2	-0.9	0.2	-0.9	.	.
FC(F)(F)c1ccc(Cn2ccc3ccc(-c4ccc5ccn(Cc6ccc(C(F)(F)F)cc6)c5c4)cc32)cc1	-0.8	.	.	3.9	-0.6	0.2	.	.
O=C(/C=C/Nc1cccc([N+](=O)[O-])c1)c1cccs1	1.8*	3.0	-9.0	13.3*	2.0	12.5*	1.6	14.3*
CCC(C)[C@H](NC(=O)N1CC(=O)Nc2ccccc21)C(=O)N[C@H](Cc1c[nH]c2ccccc12)C(=O)O (some centres undefined)	0.2	0.6	-0.3	-0.3	-0.5	8.0*	-0.3	3.1
Cc1cccnc1NC(=O)c1cccc(S(=O)(=O)N2CCCC2)c1	0.2	0.7	3.4	-1.8	0.3	7.0*	-0.1	4.8
COc1ccccc1-c1nnc(SCC(=O)N2CCOCC2)o1	1.1*	1.9	2.4	9.3	2.6	10.2*	0.3	11.1*
OCCN1CCN(c2ncnc3sc(-c4ccccc4)cc23)CC1	-0.5	2.2	-11.9	-2.1	-0.7	-1.1	.	.
Cc1ccc(C(=O)Nc2cccc3cccnc23)cc1Br	0.0	.	-18.4	3.2	0.3	6.9*	0.5	7.8*
SMILES	ssDAF-12 act	DAX1 inh-1	PolyA inh	hgDAF-12 ag	DAX1 inh-2	hcDAF12 agonist	LXR ag	hcDAF12 ag
O=C(NCc1ccccn1)c1ccc(Cl)s1	-0.9	1.4	11.3	-1.3	0.2	0.8	.	.
c1ccc2nc(-c3nc4ccccc4o3)ccc2c1	-0.1	-2.7	-4.9	3.9	1.2	12.7*	1.6	23.2*
COC(=O)C1=C(C)N(Cc2ccccc2C(F)(F)F)C(=NCc2ccccc2C(F)(F)F)NC1c1ccc(C(F)(F)F)cc1 (centres undefined)	-0.2	.	.	3.8	0.2	-0.3	.	.
Cc1ccc(S(=O)(=O)N2CCC(C(=O)NCc3ccccc3CN3CCCC3)CC2)cc1	-0.9	0.1	.	-1.4	-0.5	0.2	.	.
CCN1CCc2nc(NC(=O)c3ccccc3)sc2C1	0.8	-1.2	6.8	7.1	4.0*	8.9*	1.4	6.8*
CC(=O)Nc1ccc(-c2csc(Nc3cc(C)ccn3)n2)cc1	-2.8	-1.4	-15.5	1.8	-3.0	-3.5	.	.
Clc1ccc2oc3c(Cl)ncnc3c2c1	-0.7	-1.0	-2.6	1.4	0.3	8.0*	-0.2	4.2
CCCCCNC(=O)C(c1ccncc1)n1c(=O)c(-c2cc3ccccc3[nH]2)nc2ccccc21 (centres undefined)	0.9*	.	.	8.4	4.3*	9.2*	0.3	9.9*
CCCC(=O)Nc1ccc(-c2nc3cc(C)ccc3o2)cc1	1.7*	0.4	-14.3	13.3*	3.9*	12.4*	1.4	8.4*
O=C(Nc1ccc2ncccc2c1)Nc1ccc2ncccc2c1	-1.1	-2.1	-8.5	7.5	-0.6	-2.1	.	.
Cc1ccc(OCc2nnc(SCC(=O)Nc3ccc(S(=O)(=O)Nc4cc(C)nc(C)n4)cc3)n2Cc2ccco2)cc1	-1.6	.	.	-1.6	-0.9	-1.7	.	.
COc1ccc(OC)c(NC(=O)C2(C)CCN2C(=O)C2(c3ccc(Cl)cc3)CCC2)c1 (centres undefined)	-1.6	.	.	0.0	-1.7	0.7	.	.
COc1cccc(N(C)C(=O)[C@@H](C)[C@@H](O)c2ccc(Cl)cc2)c1	-1.4	.	.	-1.5	-1.0	-2.7	.	.
O=C(CSc1ncc(-c2ccccc2)n1C1CCCC1)N1CCc2ccccc21	-0.1	0.0	-27.7	5.8	0.3	7.4*	-0.2	3.0
O=C(Nc1cccc(F)c1)OCCN1CCCC12CCC(c1ccccc1)CC2 (centres undefined)	-2.1	.	.	0.9	.	-1.8	.	.
COc1ccc(Cl)cc1C(=O)NCC(c1ccco1)N(C)C (centres undefined)	-0.2	0.5	-9.1	2.2	0.7	7.3*	-0.3	3.6
O=C(NCc1ccccc1)C(c1cc2ccccc2o1)n1c(=O)c(-c2cc3ccccc3[nH]2)nc2ccccc21 (centres undefined)	1.8*	.	.	5.6	2.7	9.2*	-0.2	7.0*
COC(=O)[C@]12C[C@H](CC(=O)N3CCCC3)C(=O)N(Cc3ccccc3)C1=C[C@H](C(C)C)O[C@@H]2C1CC1	-0.8	.	.	1.0	0.0	-0.1	.	.
CN(C)CCn1c(NC(=O)c2ccc(Cl)cc2)nc2ccccc21	0.4	0.8	-14.6	5.0	3.8*	7.1*	0.8	9.9*
